# Reference: the supplement of paper PMC8728848
# The entries come from a sample that favours the strongest signals as a whole.
# How the values were obtained:
# Test in all cases: glycan array binding signal (z-score within array); higher = stronger binding
# Details in all cases: glycan notation: IUPAC condensed, linker removed
# [1] = biological target: Fuc(a1-2)Gal(b1-3)GlcNAc(b1-2)Man(a1-3)[Fuc(a1-2)Gal(b1-3)GlcNAc(b1-2)Man(a1-6)]Man(b1-4)GlcNAc(b1-4)[Fuc(a1-6)]GlcNAc
# Outline: (§1)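 Columns mapping to the same glycan were averaged after glycan names were converted to IUPAC-condensed notation. The data come from 3228 arrays in the Consortium for Functional Glycomics database, limited to those with an available protein sequence. Binding is reported as a within-array Z-score averaged across arrays of one protein sequence and across linkers.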
# [2] = biological target: Fuc(a1-2)Gal(b1-3)GlcNAc(b1-3)[Neu5Ac(a2-6)Gal(b1-4)GlcNAc(b1-6)]Gal(b1-4)Glc
# Outline: as §1
# [3] = biological target: Fuc(a1-2)Gal(b1-4)GlcNAc(b1-2)[Fuc(a1-2)Gal(b1-4)GlcNAc(b1-4)]Man(a1-3)[Fuc(a1-2)Gal(b1-4)GlcNAc(b1-2)Man(a1-6)]Man(b1-4)GlcNAc(b1-4)GlcNAc
# Outline: as §1
# [4] = biological target: Fuc(a1-2)Gal(b1-4)GlcNAc(b1-6)GalNAc
# Outline: as §1
# [5] = biological target: Fuc(a1-2)Gal6S(b1-3)GlcNAc6S
# Outline: as §1
# [6] = biological target: Fuc(a1-2)[Gal(a1-3)]Gal(b1-3)GlcNAc(b1-2)Man(a1-3)[Fuc(a1-2)[Gal(a1-3)]Gal(b1-3)GlcNAc(b1-2)Man(a1-6)]Man(b1-4)GlcNAc(b1-4)GlcNAc
# Outline: as §1
# [7] = biological target: Fuc(a1-2)[Gal(a1-3)]Gal(b1-3)GlcNAc(b1-6)GalNAc
# Outline: as §1
# [8] = biological target: Fuc(a1-2)[Gal(a1-3)]Gal(b1-4)GlcNAc
# Outline: as §1
# [9] = biological target: Fuc(a1-2)[Gal(a1-3)]Gal(b1-4)[Fuc(a1-3)]GlcNAc(b1-3)GalNAc
# Outline: as §1
# [10] = biological target: Fuc(a1-2)[GalNAc(a1-3)]Gal(b1-4)GlcNAc(b1-2)Man(a1-3)[Fuc(a1-2)[GalNAc(a1-3)]Gal(b1-4)GlcNAc(b1-2)Man(a1-6)]Man(b1-4)GlcNAc(b1-4)[Fuc(a1-6)]GlcNAc
# Outline: as §1
# [11] = biological target: Fuc(a1-2)[GalNAc(b1-3)]Gal
# Outline: as §1
# Fuc(a1-4)GlcNAc = biological target: Fuc(a1-4)GlcNAc
# Outline: as §1
# [12] = biological target: Gal(a1-3)Gal(b1-3)[Fuc(a1-4)]GlcNAc(b1-2)Man(a1-3)[Gal(a1-3)Gal(b1-3)[Fuc(a1-4)]GlcNAc(b1-2)Man(a1-6)]Man(b1-4)GlcNAc(b1-4)GlcNAc
# Outline: as §1
# Gal(a1-3)GalNAc = biological target: Gal(a1-3)GalNAc
# Outline: as §1
# Gal(b1-3)Gal(b1-4)GlcNAc = biological target: Gal(b1-3)Gal(b1-4)GlcNAc
# Outline: as §1
# [13] = biological target: Gal(b1-3)GlcNAc(a1-6)Gal(b1-4)GlcNAc
# Outline: as §1
# [14] = biological target: Gal(b1-3)GlcNAc(b1-3)Gal(b1-4)GlcNAc(b1-2)Man(a1-3)[Gal(b1-3)GlcNAc(b1-3)Gal(b1-4)GlcNAc(b1-2)Man(a1-6)]Man(b1-4)GlcNAc(b1-4)GlcNAc
# Outline: as §1
# [15] = biological target: Gal(b1-3)GlcNAc(b1-6)Gal(b1-4)GlcNAc
# Outline: as §1
# [16] = biological target: Gal(b1-3)GlcNAc(b1-6)GalNAc
# Outline: as §1
# Gal(b1-4)Gal = biological target: Gal(b1-4)Gal
# Outline: as §1
# Gal(b1-4)Glc6S = biological target: Gal(b1-4)Glc6S
# Outline: as §1
# [17] = biological target: Gal(b1-4)GlcNAc(a1-6)Gal(b1-4)GlcNAc
# Outline: as §1
# [18] = biological target: Gal(b1-4)GlcNAc(b1-2)[Gal(b1-4)GlcNAc(b1-4)]Man(a1-3)[Gal(b1-4)GlcNAc(b1-2)[Gal(b1-4)GlcNAc(b1-6)]Man(a1-6)]Man(b1-4)GlcNAc(b1-4)GlcNAc
# Outline: as §1
# [19] = biological target: Gal(b1-4)GlcNAc(b1-2)[Gal(b1-4)GlcNAc(b1-6)]Man(a1-6)[Gal(b1-4)GlcNAc(b1-2)Man(a1-3)]Man(b1-4)GlcNAc(b1-4)[Fuc(a1-6)]GlcNAc
# Outline: as §1
# [20] = biological target: Gal(b1-4)GlcNAc(b1-3)Gal(b1-3)GalNAc
# Outline: as §1
# [21] = biological target: Gal(b1-4)GlcNAc(b1-3)Gal(b1-4)[Fuc(a1-3)]GlcNAc(b1-3)Gal(b1-4)[Fuc(a1-3)]GlcNAc
# Outline: as §1
# [22] = biological target: Gal(b1-4)GlcNAc(b1-6)GalNAc
# Outline: as §1
# [23] = biological target: Gal3S(b1-4)[Fuc(a1-3)]GlcNAc
# Outline: as §1
# Gal6S(b1-4)GlcNAc = biological target: Gal6S(b1-4)GlcNAc
# Outline: as §1
# GalNAc(a1-3)Gal = biological target: GalNAc(a1-3)Gal
# Outline: as §1
# [24] = biological target: GalNAc(a1-3)GalNAc(b1-3)Gal(a1-4)Gal(b1-4)Glc
# Outline: as §1
# GalNAc(b1-3)Gal = biological target: GalNAc(b1-3)Gal
# Outline: as §1
# GalNAc(b1-3)GlcNAc = biological target: GalNAc(b1-3)GlcNAc
# Outline: as §1
# GalNAc(b1-4)GlcNAc = biological target: GalNAc(b1-4)GlcNAc
# Outline: as §1
# [25] = biological target: GalNAc(b1-4)GlcNAc(b1-3)GalNAc(b1-4)GlcNAc
# Outline: as §1
# GalNAc(b1-4)GlcNAc6S = biological target: GalNAc(b1-4)GlcNAc6S
# Outline: as §1
# [26] = biological target: Glc(a1-6)Glc(a1-6)Glc(a1-6)Glc
# Outline: as §1
# Glc(b1-6)Glc = biological target: Glc(b1-6)Glc
# Outline: as §1
# GlcA(b1-3)Gal = biological target: GlcA(b1-3)Gal
# Outline: as §1
# GlcA(b1-3)GlcNAc = biological target: GlcA(b1-3)GlcNAc
# Outline: as §1
# [27] = biological target: GlcNAc(b1-3)Gal(b1-4)GlcNAc(b1-3)Gal(b1-4)GlcNAc(b1-3)Gal(b1-4)GlcNAc(b1-3)Gal(b1-4)GlcNAc(b1-2)[GlcNAc(b1-3)Gal(b1-4)GlcNAc(b1-3)Gal(b1-4)GlcNAc(b1-3)Gal(b1-4)GlcNAc(b1-3)Gal(b1-4)GlcNAc(b1-6)]Man(a1-6)[GlcNAc(b1-3)Gal(b1-4)GlcNAc(b1-3)Gal(b1-4)GlcNAc(b1-3)Gal(b1-4)GlcNAc(b1-3)Gal(b1-4)GlcNAc(b1-2)Man(a1-3)]Man(b1-4)GlcNAc(b1-4)[Fuc(a1-6)]GlcNAc
# Outline: as §1
# [28] = biological target: GlcNAc(b1-3)Gal(b1-4)GlcNAc(b1-6)[Gal(b1-3)]GalNAc
# Outline: as §1
# GlcNAc(b1-6)GalNAc = biological target: GlcNAc(b1-6)GalNAc
# Outline: as §1
# [29] = biological target: Man(a1-2)Man(a1-2)Man(a1-3)Man
# Outline: as §1
# [30] = biological target: Man(a1-3)[Man(a1-6)]Man(a1-6)[Man(a1-2)Man(a1-3)]Man(b1-4)GlcNAc(b1-4)GlcNAc
# Outline: as §1
# [31] = biological target: Neu5Ac(a2-3)Gal(b1-3)GlcNAc(b1-3)Gal(b1-4)GlcNAc
# Outline: as §1
# [32] = biological target: Neu5Ac(a2-3)Gal(b1-3)[Fuc(a1-4)]GlcNAc
# Outline: as §1
# [33] = biological target: Neu5Ac(a2-3)Gal(b1-4)GlcNAc(b1-2)Man
# Outline: as §1
# [34] = biological target: Neu5Ac(a2-3)Gal(b1-4)GlcNAc(b1-3)Gal
# Outline: as §1
# [35] = biological target: Neu5Ac(a2-3)Gal(b1-4)GlcNAc(b1-3)Gal(b1-4)GlcNAc(b1-2)Man(a1-3)[Neu5Ac(a2-3)Gal(b1-4)GlcNAc(b1-3)Gal(b1-4)GlcNAc(b1-2)Man(a1-6)]Man(b1-4)GlcNAc(b1-4)GlcNAc
# Outline: as §1
# [36] = biological target: Neu5Ac(a2-3)Gal(b1-4)[Fuc(a1-3)]GlcNAc(b1-3)Gal(b1-4)GlcNAc
# Outline: as §1
# [37] = biological target: Neu5Ac(a2-3)Gal(b1-4)[Fuc(a1-3)]GlcNAc(b1-6)[Gal(b1-3)]GalNAc
# Outline: as §1
# [38] = biological target: Neu5Ac(a2-6)Gal(b1-4)GlcNAc(b1-2)Man
# Outline: as §1
# [39] = biological target: Neu5Ac(a2-6)Gal(b1-4)GlcNAc(b1-2)Man(a1-6)[Gal(b1-4)GlcNAc(b1-2)Man(a1-3)]Man(b1-4)GlcNAc(b1-4)GlcNAc
# Outline: as §1
# [40] = biological target: Neu5Ac(a2-8)Neu5Ac(a2-8)Neu5Ac(a2-3)[Gal(b1-3)GalNAc(b1-4)]Gal(b1-4)Glc
# Outline: as §1
# Neu5Ac(b2-6)GalNAc = biological target: Neu5Ac(b2-6)GalNAc
# Outline: as §1
binder,measurement,setting,value
"MGL2 (Mus musculus), Q8JZN1 (protein) MTMRYENFQNLEREEKNQEMRNGDKKGGMESPKFALIPSQSFLWRILSWTHLLLFSLGLSLLLLVVISVIGSQNSQLRRDLGTLRAILDNTTSKIKAEFQSLDSRADNFEKGISSLKVDVEDHRQELQAGRDLSQKVTSLESTLEKREQALKTDLSDLTDHVQQLETDLKALTCQLANLKNNGSEVACCPLHWTEHEGSCYWFSESEKSWPEADKYCRLENSHLVVVNSLEEQNFLQNRLANVLSWMGLTDQNGPWRWVDGTDFDKGFKNWRPLQPDNWHGHMLGGGEDCAHFSYDGRWNDDVCQRHYHWICETELGKASSAHSPQLIASVP",glycan array binding signal (z-score),[1],-0.201
same,glycan array binding signal (z-score),[2],-0.188
same,glycan array binding signal (z-score),[3],-0.106
same,glycan array binding signal (z-score),[4],1.79
same,glycan array binding signal (z-score),[5],0.028
same,glycan array binding signal (z-score),[6],-0.255
same,glycan array binding signal (z-score),[7],0.323
same,glycan array binding signal (z-score),[8],-0.162
same,glycan array binding signal (z-score),[9],-0.252
same,glycan array binding signal (z-score),[10],-0.211
same,glycan array binding signal (z-score),[11],12.2
same,glycan array binding signal (z-score),Fuc(a1-4)GlcNAc,0.024
same,glycan array binding signal (z-score),[12],-0.193
same,glycan array binding signal (z-score),Gal(a1-3)GalNAc,-0.18
same,glycan array binding signal (z-score),Gal(b1-3)Gal(b1-4)GlcNAc,-0.137
same,glycan array binding signal (z-score),[13],0.067
same,glycan array binding signal (z-score),[14],-0.097
same,glycan array binding signal (z-score),[15],-0.035
same,glycan array binding signal (z-score),[16],2.02
same,glycan array binding signal (z-score),Gal(b1-4)Gal,-0.267
same,glycan array binding signal (z-score),Gal(b1-4)Glc6S,-0.225
same,glycan array binding signal (z-score),[17],-0.091
same,glycan array binding signal (z-score),[18],-0.247
same,glycan array binding signal (z-score),[19],-0.193
same,glycan array binding signal (z-score),[20],-0.14
same,glycan array binding signal (z-score),[21],-0.1
same,glycan array binding signal (z-score),[22],3.5
same,glycan array binding signal (z-score),[23],-0.228
same,glycan array binding signal (z-score),Gal6S(b1-4)GlcNAc,-0.276
same,glycan array binding signal (z-score),GalNAc(a1-3)Gal,1.48
same,glycan array binding signal (z-score),[24],-0.259
same,glycan array binding signal (z-score),GalNAc(b1-3)Gal,4.95
same,glycan array binding signal (z-score),GalNAc(b1-3)GlcNAc,8.82
same,glycan array binding signal (z-score),GalNAc(b1-4)GlcNAc,5.73
same,glycan array binding signal (z-score),[25],2.48
same,glycan array binding signal (z-score),GalNAc(b1-4)GlcNAc6S,3.46
same,glycan array binding signal (z-score),[26],0.014
same,glycan array binding signal (z-score),Glc(b1-6)Glc,-0.253
same,glycan array binding signal (z-score),GlcA(b1-3)Gal,-0.219
same,glycan array binding signal (z-score),GlcA(b1-3)GlcNAc,0.307
same,glycan array binding signal (z-score),[27],-0.062
same,glycan array binding signal (z-score),[28],-0.047
same,glycan array binding signal (z-score),GlcNAc(b1-6)GalNAc,6.85
same,glycan array binding signal (z-score),[29],-0.161
same,glycan array binding signal (z-score),[30],-0.006
same,glycan array binding signal (z-score),[31],-0.274
same,glycan array binding signal (z-score),[32],-0.173
same,glycan array binding signal (z-score),[33],-0.034
same,glycan array binding signal (z-score),[34],-0.3
same,glycan array binding signal (z-score),[35],0.166
same,glycan array binding signal (z-score),[36],-0.189
same,glycan array binding signal (z-score),[37],-0.139
same,glycan array binding signal (z-score),[38],-0.19
same,glycan array binding signal (z-score),[39],-0.174
same,glycan array binding signal (z-score),[40],-0.194
same,glycan array binding signal (z-score),Neu5Ac(b2-6)GalNAc,-0.176
